Reference: PubChem BioAssay
Values joined by “and” are separate entries in the source; they are usually repeats but may differ in a detail not shown here. Equal values may be shown once. Records with an inconclusive call do not appear. For some of these results: Entries with a potency or affinity are not part of this list. Active and inactive are the calls of the source. Unless noted, no rule for the calls is given here.

Columns and labels:
[1] = target: Calcium-dependent protein kinase 1 (Plasmodium falciparum (isolate 3D7)) (UniProt P62344); assay: PfCDPK1 kinase inhibitors, biochemical, TCAMS library (AID 1159585; cut-off not given, nearly all actives have IC50 up to about 0.98 µM;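 also: inhibitors leave more ATP so luminescence rises with inhibition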); settings: recombinant PfCDPK1, Kinase-Glo ATP depletion luminescence
Calcium-dependent protein kinase 1 (Plasmodium falciparum (isolate 3D7)), sequence (P62344 whole entry, looked up): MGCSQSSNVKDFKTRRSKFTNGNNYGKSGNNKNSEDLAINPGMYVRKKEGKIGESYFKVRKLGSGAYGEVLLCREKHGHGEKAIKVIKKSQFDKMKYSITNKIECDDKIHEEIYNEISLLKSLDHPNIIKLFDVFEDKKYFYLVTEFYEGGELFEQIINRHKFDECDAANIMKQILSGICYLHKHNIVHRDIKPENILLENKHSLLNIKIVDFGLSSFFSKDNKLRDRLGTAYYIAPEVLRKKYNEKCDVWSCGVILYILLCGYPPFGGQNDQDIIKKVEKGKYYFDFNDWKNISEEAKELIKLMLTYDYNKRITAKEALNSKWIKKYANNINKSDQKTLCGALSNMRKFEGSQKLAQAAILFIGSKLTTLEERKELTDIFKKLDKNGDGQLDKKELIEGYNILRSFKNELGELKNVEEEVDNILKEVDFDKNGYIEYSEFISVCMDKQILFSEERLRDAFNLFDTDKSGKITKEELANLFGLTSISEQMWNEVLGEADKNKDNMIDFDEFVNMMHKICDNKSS

[2] = target: Plasmodium falciparum protein kinase 6 (PK6, PF3D7_1337100) (UniProt Q8IDW1); assay: PfPK6 kinase inhibitors, biochemical, TCAMS library (AID 1159586); settings: recombinant PfPK6, Kinase-Glo ATP depletion luminescence
Plasmodium falciparum protein kinase 6 (PK6, PF3D7_1337100), sequence (Q8IDW1 1-305): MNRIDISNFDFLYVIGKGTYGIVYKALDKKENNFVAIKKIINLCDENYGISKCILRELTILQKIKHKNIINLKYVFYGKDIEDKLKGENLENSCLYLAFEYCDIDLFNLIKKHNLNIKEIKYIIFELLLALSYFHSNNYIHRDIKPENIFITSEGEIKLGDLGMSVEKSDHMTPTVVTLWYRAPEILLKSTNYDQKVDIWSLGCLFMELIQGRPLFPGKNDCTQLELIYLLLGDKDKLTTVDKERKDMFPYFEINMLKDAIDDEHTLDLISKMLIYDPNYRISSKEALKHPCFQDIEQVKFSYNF

[3] = target: Protein kinase 7 (PK7), Plasmodium falciparum 3D7 (PF3D7_0213400) (UniProt Q7YTF7); assay: inhibition of Plasmodium PK7 catalytic activity – biochemical, TCAMS antimalarial set, Kinase-Glo luminescence (AID 1159587); settings: recombinant PfPK7, Kinase-Glo ATP depletion luminescence
Protein kinase 7 (PK7), Plasmodium falciparum 3D7 (PF3D7_0213400), sequence (Q7YTF7 1-343): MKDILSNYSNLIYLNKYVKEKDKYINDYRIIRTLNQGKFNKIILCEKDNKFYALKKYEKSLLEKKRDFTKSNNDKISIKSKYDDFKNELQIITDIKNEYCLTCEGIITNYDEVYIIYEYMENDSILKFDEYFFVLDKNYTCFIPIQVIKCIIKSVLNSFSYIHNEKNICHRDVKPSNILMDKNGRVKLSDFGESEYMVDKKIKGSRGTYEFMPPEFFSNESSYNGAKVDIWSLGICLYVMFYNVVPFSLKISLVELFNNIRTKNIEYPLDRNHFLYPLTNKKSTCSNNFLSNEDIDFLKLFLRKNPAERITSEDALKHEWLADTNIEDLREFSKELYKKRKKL

[4] = target: Calcium-dependent protein kinase 4 (Plasmodium falciparum (isolate 3D7)) (UniProt Q8IBS5); assay: PfCDPK4 kinase inhibitors, biochemical, TCAMS library (AID 1159588; cut-off not given, nearly all actives have IC50 up to about 0.91 µM); settings: recombinant PfCDPK4, Kinase-Glo ATP depletion luminescence
Calcium-dependent protein kinase 4 (Plasmodium falciparum (isolate 3D7)), sequence (Q8IBS5 whole entry, looked up): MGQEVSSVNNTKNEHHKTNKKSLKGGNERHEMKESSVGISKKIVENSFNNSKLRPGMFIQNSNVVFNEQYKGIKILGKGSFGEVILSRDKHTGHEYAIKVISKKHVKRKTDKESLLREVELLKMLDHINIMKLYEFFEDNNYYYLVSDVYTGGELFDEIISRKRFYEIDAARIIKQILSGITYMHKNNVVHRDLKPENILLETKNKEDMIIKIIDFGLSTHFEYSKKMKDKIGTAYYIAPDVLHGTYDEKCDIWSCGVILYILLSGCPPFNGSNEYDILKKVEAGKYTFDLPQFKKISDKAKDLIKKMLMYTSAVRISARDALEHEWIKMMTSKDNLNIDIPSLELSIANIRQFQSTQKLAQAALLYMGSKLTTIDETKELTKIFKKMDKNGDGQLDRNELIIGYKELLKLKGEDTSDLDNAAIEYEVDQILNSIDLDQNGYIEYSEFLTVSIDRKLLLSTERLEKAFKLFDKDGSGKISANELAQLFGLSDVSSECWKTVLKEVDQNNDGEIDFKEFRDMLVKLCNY

[5] = antimalarial activity against Dd2 strain (AID 2302;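 active = growth inhibition above 50% at the single 2 µM test dose, taken to imply half-maximal potency below 2 µM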;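 also: 0% = DMSO untreated growth and 100% = chloroquine plus artemisinin killed control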); settings: P. falciparum Dd2 in RBCs, LDH growth readout, 72 h; at 2 µM; stronger effect = higher value
[6] = HepG2 cytotoxicity, primary screen, cytotoxicity control for P. falciparum antimalarial project, cell-based, ATP luminescence (AID 2303;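 active = inhibition above 50%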;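 also: 0% = DMSO wells and 100% = digitonin-killed cells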); settings: HepG2 viability, 24-48 h, at 10 µM, stronger effect = higher value
[7] = target: L-lactate dehydrogenase (Plasmodium falciparum (isolate CDC / Honduras)) (UniProt Q27743); assay: PfLDH activity inhibition – cell lysate, 3D7 strain, counter-screen for P. falciparum growth inhibition project (AID 2304);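 also: 0% = vehicle and 100% = reference inhibitor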; settings: P. falciparum 3D7 crude extract, LDH APAD/NBT absorbance; at 2 µM; stronger effect = higher value
L-lactate dehydrogenase (Plasmodium falciparum (isolate CDC / Honduras)), sequence (Q27743 whole entry, looked up): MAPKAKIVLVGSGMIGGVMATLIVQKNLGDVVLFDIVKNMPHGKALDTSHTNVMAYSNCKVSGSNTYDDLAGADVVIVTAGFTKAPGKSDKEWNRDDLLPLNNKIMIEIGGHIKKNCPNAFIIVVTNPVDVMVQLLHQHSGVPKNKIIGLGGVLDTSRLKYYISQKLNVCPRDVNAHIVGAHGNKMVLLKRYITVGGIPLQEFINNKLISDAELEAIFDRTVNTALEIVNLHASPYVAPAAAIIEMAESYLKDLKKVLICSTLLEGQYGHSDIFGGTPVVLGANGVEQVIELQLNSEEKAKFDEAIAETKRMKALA

[8] = inhibition of 3D7 malaria parasite growth – strain 3D7 (AID 2306);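 also: 0% = DMSO wells and 100% = chloroquine plus artemisinin control wells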; settings: P. falciparum 3D7 erythrocytic growth, LDH absorbance, 72 h; at 2 µM; stronger effect = higher value
[9] = tested on: F380Y; assay: modulators of BK channel variants, profiling panel, selectivity assay, cell-based, U2OS BacMam, thallium flux, beta subunits (AID 1259406;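 active = thallium flux through the channel raised or lowered by more than 3 SD from vehicle-only wells, actives on both sides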;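 also: initial slope of Thallos dye fluorescence rise after thallium is added; log ratio against the mean of 0.3% DMSO vehicle wells on the same plate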); settings: at 30 µM
[10] = tested on: F380Y/beta1; assay: as above; settings: at 30 µM
[11] = tested on: F380Y/beta2Delta; assay: as above; settings: at 30 µM
[12] = tested on: F380Y/beta4; assay: as above; settings: at 30 µM
[13] = target: Calcium-activated potassium channel subunit alpha-1 (Homo sapiens) + Leucine-rich repeat-containing protein 26 (Homo sapiens) (UniProt Q12791+Q2I0M4); assay: as above; settings: F380Y/Slo1WT/gamma1, at 30 µM
Calcium-activated potassium channel subunit alpha-1 (Homo sapiens) + Leucine-rich repeat-containing protein 26 (Homo sapiens), sequence (Q2I0M4 whole entry, looked up, one chain of several): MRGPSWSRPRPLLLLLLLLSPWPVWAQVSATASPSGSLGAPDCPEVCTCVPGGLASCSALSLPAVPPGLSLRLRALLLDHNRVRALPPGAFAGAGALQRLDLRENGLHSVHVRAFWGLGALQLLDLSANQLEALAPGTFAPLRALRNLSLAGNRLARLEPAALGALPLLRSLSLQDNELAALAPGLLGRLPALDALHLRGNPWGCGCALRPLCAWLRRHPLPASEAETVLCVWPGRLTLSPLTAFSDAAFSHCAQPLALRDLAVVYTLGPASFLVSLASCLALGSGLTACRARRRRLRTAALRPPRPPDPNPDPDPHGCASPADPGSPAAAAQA

[14] = tested on: R275C; assay: as above; settings: at 30 µM
[15] = tested on: R275C/beta1; assay: as above; settings: at 30 µM
[16] = tested on: R275C/beta2Delta; assay: as above; settings: at 30 µM
[17] = tested on: R275C/beta4; assay: as above; settings: at 30 µM
[18] = tested on: R275C/Slo1WT/beta2; assay: as above; settings: at 30 µM
[19] = tested on: Aerobactin synthetase IucA (Klebsiella pneumoniae); assay: IucA aerobactin synthetase inhibitors, biochemical, Tocris library, absorbance (AID 1345561); settings: purified IucA enzyme assay, absorbance (OD) read-out; stronger effect = lower value;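 tested at 8 µM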;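 also: 100% = enzyme without compound and 0% = no enzyme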
[20] = growth inhibition of DIPG glioma cells, dose response, cell-based, SU-DIPG-XVII, MIPE5.0, CellTiter-Glo, qHTS (AID 1347060; cut-off not given, nearly all actives have AC50 up to about 26 µM;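 also: cells exposed to compound for 48 hours before viability readout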); settings: SU-DIPG-XVII viability, CellTiter-Glo ATP luminescence
[21] = growth inhibition of DIPG glioma cells, dose response, cell-based, SU-DIPG-XIII, MIPE4.0, CellTiter-Glo, qHTS (AID 1347061; cut-off not given, nearly all actives have AC50 up to about 37 µM;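 also: cells exposed to compound for 48 hours before readout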); settings: SU-DIPG-XIII viability, CellTiter-Glo ATP luminescence
[22] = growth inhibition of DIPG glioma cells, dose response, cell-based, JHH-DIPG-1, MIPE4.0, CellTiter-Glo, qHTS (AID 1347062; cut-off not given, nearly all actives have AC50 up to about 27 µM;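 also: cells exposed to compound for two days before readout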); settings: JHH-DIPG-1 viability, CellTiter-Glo ATP luminescence
[23] = growth inhibition of DIPG glioma cells, dose response, cell-based, SU-DIPG-IV, MIPE4.0, CellTiter-Glo, qHTS (AID 1347063; cut-off not given, nearly all actives have AC50 up to about 30 µM;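 also: compound exposure lasted 48 hours before the viability readout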); settings: SU-DIPG-IV viability, CellTiter-Glo ATP luminescence
[24] = growth inhibition of DIPG glioma cells, dose response, cell-based, SU-DIPG-XIII, MIPE5.0, CellTiter-Glo, qHTS (AID 1347064; cut-off not given, nearly all actives have AC50 up to about 23 µM;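 also: cells exposed to compound for 48 hours before the viability read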); settings: SU-DIPG-XIII viability, CellTiter-Glo ATP luminescence
[25] = viability loss in pontine glioma line – cell-based, SU-DIPG-XXV, MIPE5.0, CellTiter-Glo, qHTS, dose response (AID 1347065; cut-off not given, nearly all actives have AC50 up to about 26 µM;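 also: cells exposed to compound for 48 hours before ATP readout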); settings: CellTiter-Glo ATP luminescence
[26] = SU-DIPG-VI glioma cell viability, MIPE4.0 library, CellTiter-Glo luminescence, qHTS (AID 1347066; cut-off not given, nearly all actives have AC50 up to about 30 µM;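 also: cells exposed to compound for 48 hours before readout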); settings: CellTiter-Glo ATP luminescence
[27] = JHH-DIPG-1 glioma cell viability, MIPE5.0 library, CellTiter-Glo luminescence, qHTS (AID 1347067; cut-off not given, nearly all actives have AC50 up to about 26 µM;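 also: cells exposed to compound for 48 hours before readout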); settings: JHH-DIPG-1 glioma viability, CellTiter-Glo ATP luminescence
[28] = SU-DIPG-XXV glioma cell viability, MIPE5.0 library, qHTS (AID 1347068; cut-off not given, nearly all actives have IC50 up to about 30 µM;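 also: cells exposed to compound for 48 hours before viability readout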)
[29] = sensitizers of A549 cells to miR-34 induction, primary screen, imaging, A549 dox-inducible miR-34, nuclei and caspase counts (AID 1347080;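 active = compounds whose cell count with miR-34 switched on is under 0.7 times the count with it off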); settings: A549 miR-34 inducible, Hoechst nuclei count, 48 h
[30] = survival rescue of mitochondrial mutant cells in low glucose, primary screen, MELAS cybrids, Rieske KO mouse fibroblasts, CellTiter-Glo (AID 1508586;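 active = mean z-score across replicates of 1.96 or higher in either the MELAS or the Rieske mutant cell line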;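 also: z relative to plate mean and SD of compound and empty wells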)
[31] = viability rescue of complex I mutant cybrids, primary screen, cell-based, galactose medium, ATP luminescence (AID 1645843;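 active = z-score of at least 1.8 in each of two replicates, scored against plate mean and spread of sample wells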;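 also: positive z means more ATP and so rescue of galactose-driven cybrid death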); settings: complex I mutant cybrid cells, 72 h, stronger effect = higher value

COc1ccc(Nc2nc(N/N=C/c3cc(Cl)ccc3O)nc(Nc3ccccc3)n2)cc1
inactive: outcome [1] | outcome [2] | outcome [3] | outcome [4]

O=[N+]([O-])c1ccc(-c2nc3ccc(C4=N[C@@H]5CCCC[C@@H]5N4)cc3[nH]2)cc1
inactive: outcome [1] | outcome [2] | outcome [3] | outcome [4]

O=C(Cc1ccc[n+]([O-])c1)Nc1cccc(-c2cccc(-c3nc4ccc(C(F)(F)F)cc4[nH]3)c2)c1
inactive: outcome [1] | outcome [2] | outcome [3] | outcome [4]

COc1ccc(N=[N+]([O-])c2ccccc2[N+]([O-])=Nc2ccc(OC)cc2)cc1
inactive: outcome [1] | outcome [2] | outcome [3] | outcome [4]

O=C(O)CCSSc1cccc[n+]1[O-]
inactive: outcome [1] | outcome [2] | outcome [3] | outcome [4]

CC1CCC(C[C@H](C(=O)N[C@@H](CCC(=O)N2CCCCC2)C(=O)Nc2nccs2)[C@H](C(C)C)N(O)C=O)CC1 (some centres not stated)
inactive: outcome [1] | outcome [2] | outcome [3] | outcome [4]

O=C(CSc1cccc[n+]1[O-])c1ccc(Cc2ncc(C(F)(F)F)cc2Cl)s1
inactive: outcome [1] | outcome [2] | outcome [3] | outcome [4]

O=C(N/N=C/c1nc2ccccc2[nH]1)c1cccc([N+](=O)[O-])c1
inactive: outcome [1] | outcome [2] | outcome [3] | outcome [4]

O=C(Cc1ccc[n+]([O-])c1)Nc1cccc(-c2cccc(-c3nc4ccc(F)cc4[nH]3)c2)c1
inactive: outcome [1] | outcome [2] | outcome [3] | outcome [4]

O/N=C1\CCc2cc(-c3nc(-c4cccc(OCCNCc5ccc(F)cc5)c4)[nH]c3-c3ccncc3)ccc21
inactive: outcome [1] | outcome [2] | outcome [3] | outcome [4]

CCCCCC(C)C(C)c1cc(O)c2c(c1)OC(C)(C)C=C2c1cc[n+]([O-])cc1 (configuration not stated)
inactive: outcome [1] | outcome [2] | outcome [3] | outcome [4]

Cc1cc(C)c2c(c1)/C(=N/O)CCN2
inactive: outcome [1] | outcome [2] | outcome [3] | outcome [4]

O/N=C1\CCc2cc(-c3nc(-c4ccc(OCCN5CCCCC5)cc4)[nH]c3-c3ccncc3)ccc21
inactive: outcome [1] | outcome [2] | outcome [3] | outcome [4]

COc1cc(/C=N/Nc2ccnc3cc(Cl)ccc23)ccc1O
inactive: outcome [1] | outcome [2] | outcome [3] | outcome [4]

CN(C)CCCOc1ccc(-c2nc(-c3ccc4c(c3)CC/C4=N\O)c(-c3ccncc3)[nH]2)cc1
inactive: outcome [1] | outcome [2] | outcome [3] | outcome [4]

O=C(Cc1ccc[n+]([O-])c1)Nc1ccc(-c2cccc(-c3nc4ccc(C(F)(F)F)cc4[nH]3)c2)cc1
inactive: outcome [1] | outcome [2] | outcome [3] | outcome [4]

C=CC[C@@H](C[C@H](O)[C@H](Cc1ccccc1)NC(=O)c1ccc(-n2cccn2)cc1)C(=O)NC1CCCCC1
inactive: outcome [1] | outcome [2] | outcome [3] | outcome [4]

O=C(N/C=N/c1cc([N+](=O)[O-])c(-c2ccncc2)n1-c1ccccc1)c1cccc(O)c1
inactive: outcome [1] | outcome [2] | outcome [3] | outcome [4]

O=C(Nc1ccc(Oc2ccc(OC(F)(F)F)cc2)cc1)c1ccco1
inactive: inhibition [6] 5% | inhibition [7] -1% | log fold change Tl+ flux [14] -0.00331 | log fold change Tl+ flux [15] -0.0279 | log fold change Tl+ flux [16] 0.0205 | log fold change Tl+ flux [17] -0.00484 | log fold change Tl+ flux [18] 0.0301
active: growth inhibition [5] 71% | growth inhibition [8] 90% | log fold change Tl+ flux [9] -0.43 | log fold change Tl+ flux [10] -0.196 | log fold change Tl+ flux [11] -0.597 | log fold change Tl+ flux [12] -0.36 | log fold change Tl+ flux [13] -0.305

O=C1Nc2cccc3c2C1(CCCCN1CCC(c2cc4ccncc4[nH]2)CC1)CCC3 (configuration not stated)
inactive: growth inhibition [5] -2% and -4% | inhibition [6] -1% and -8% | inhibition [7] -3% | outcome [1] | outcome [2] | outcome [3] | outcome [4]
active: growth inhibition [8] 97% and 99%

CCc1cn(CC(=O)N(CCOc2ccc(-c3ccc(C(F)(F)F)cc3)cc2)CCN(CC)CC)c(SCc2ccc(F)cc2)nc1=O
inactive: growth inhibition [5] 29% | inhibition [6] 46% | inhibition [7] -3% | outcome [1] | outcome [2] | outcome [3] | outcome [4]
active: growth inhibition [8] 95%

CCc1ccc(OCc2ccccc2C(=O)Nc2ccc3nc(C)cc(N)c3c2)cc1
1370 and 181: cell count ([29]; measured here: total cells with miR-34 induction, stronger effect = lower value)
0.826: z-score ([30]; Rieske KO mouse fibroblast survival, CellTiter-Glo 72 h)
inactive: inhibition [7] 0% | outcome [1] | outcome [2] | outcome [3] | outcome [4] | remaining activity [19] 108% | fold change ([29]; stronger effect = lower value, cell number ratio, induced over uninduced) 0.988 and 0.896 | z-score ([30]; MELAS cybrid survival, CellTiter-Glo 48 h, stronger effect = higher value) -0.512 | z-score [31] -0.7
1.57 and 0.955: fold change ([29]; measured here: relative caspase fold change +Dox/-Dox)
1390 and 202: cell count ([29]; measured here: total cells without miR-34 induction)
active: growth inhibition [5] 74% | inhibition [6] 98% | growth inhibition [8] 99% | AC50 [20] 9.34 µM | AC50 [21] 11.8 µM | AC50 [22] 3.32 µM | AC50 [23] 3.32 µM | AC50 [24] 7.42 µM | AC50 [25] 8.33 µM | AC50 [26] 8.33 µM | AC50 [27] 5.25 µM | IC50 [28] 9.34 µM
